Only some compounds are listed: those with a hit (about 1.7% of all), similar ones and a draw of the others.
PREPL inhibitor – inhibits the human prolyl oligopeptidase-like enzyme | recombinant PREPL, fluorescence polarization activity-based probe | inhibition, % at 5.96 µM | hit rate 0.68% among 320,000 | AID 2751
Target sequence (Q4J6C6 whole entry, looked up): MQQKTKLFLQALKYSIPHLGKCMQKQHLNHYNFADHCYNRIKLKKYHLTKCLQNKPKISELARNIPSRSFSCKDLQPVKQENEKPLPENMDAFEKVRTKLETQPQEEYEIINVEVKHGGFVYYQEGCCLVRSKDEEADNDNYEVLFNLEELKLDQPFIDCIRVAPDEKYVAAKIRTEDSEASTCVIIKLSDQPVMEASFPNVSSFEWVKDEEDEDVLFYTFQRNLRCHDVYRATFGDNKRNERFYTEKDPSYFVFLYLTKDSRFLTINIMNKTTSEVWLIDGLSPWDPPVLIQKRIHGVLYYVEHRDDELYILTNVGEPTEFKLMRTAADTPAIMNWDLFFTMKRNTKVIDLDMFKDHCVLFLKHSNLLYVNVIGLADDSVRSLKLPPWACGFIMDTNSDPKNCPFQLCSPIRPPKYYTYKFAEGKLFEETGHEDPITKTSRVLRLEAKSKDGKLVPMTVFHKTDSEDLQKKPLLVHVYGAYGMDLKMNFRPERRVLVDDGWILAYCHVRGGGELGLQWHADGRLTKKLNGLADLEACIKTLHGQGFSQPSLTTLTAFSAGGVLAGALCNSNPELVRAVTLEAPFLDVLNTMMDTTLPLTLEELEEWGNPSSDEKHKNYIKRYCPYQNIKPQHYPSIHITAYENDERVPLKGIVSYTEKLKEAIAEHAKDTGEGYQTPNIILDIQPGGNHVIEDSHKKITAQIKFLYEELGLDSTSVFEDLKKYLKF
p97 inhibitor – inhibitors of human p97 ATPase; AID 1481; hit rate 0.42% among 220,000; P55072; recombinant p97 ATPase, Kinase-Glo ATP luminescence, 3 h; inhibition, % at 8 µM; in the data active means inhibition above about 15%
Hck Nef HTS – inhibitors of human Hck kinase activated by Nef | Recombinant Hck-YEEI plus Nef, Z-Lyte FRET kinase assay | inhibition, % at 20 µM | hit rate 0.68% among 220,000;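 active means Hck-Nef kinase inhibition above about 50%, limit read from the data; inactive means inhibition below that limit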
Rin1-Abl PPI inh – human Rin1-Abl interaction inhibition; P00519+Q13671; TR-FRET Rin1/Abl binding, biochemical; inhibition, % at 7.35 µM; hit rate 0.4% among 360,000; in the data active means inhibition above about 5%, passing the limit was not always enough
LYPLA2 counter – blocks human lysophospholipase 2, a PME1 counter-screen | O95372 | recombinant LYPLA2, FP-Rh probe fluorescence polarization | inhibition, % at 5.9 µM | hit rate 0.38% among 320,000 | AID 2177;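 active means inhibition above the screen-wide mean plus 3 SD, limit set per campaign, cut at about 26% in these data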
LYPLA1 inh – blocks human lysophospholipase 1, a PME1 counter-screen; O75608; recombinant LYPLA1, FP-Rh probe fluorescence polarization; inhibition, % at 5.9 µM; hit rate 0.16% among 320,000;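 active means inhibition above the mean of all tested compounds plus 3 SD, set per campaign, cut at about 14% in these data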;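 further: inhibitors block serine hydrolase probe labeling of LYPLA1 so polarization falls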
PREPL inh cf – human PREPL inhibition, confirmation. recombinant PREPL, fluorescence polarization activity probe. AID 2803. inhibition, % at 5.96 µM. shares compounds with PREPL inhibitor. hit rate 67% among 2,000
A number is an active result. Unless noted, no stated cut-off is given here; in the data, active means inhibition above about 43%; inactive means the rest.

What do the screens show for `Cc1ccccc1NC(=O)c1ccc(C)c(S(=O)(=O)Nc2ccccn2)c1`?
PREPL inhibitor: inactive; p97 inhibitor: inactive; Hck Nef HTS: inactive; Rin1-Abl PPI inh: inactive; LYPLA2 counter: inactive; LYPLA1 inh: inactive

How did Cc1sc2ncnc(N/N=C/c3ccccc3O)c2c1C do in these assays?
PREPL inhibitor: 66; p97 inhibitor: inactive; Hck Nef HTS: inactive; Rin1-Abl PPI inh: inactive; LYPLA2 counter: inactive; LYPLA1 inh: inactive; PREPL inh cf: 65

What do the screens show for `CCOCCCNC(=S)NCCCNc1nc2cc3c(cc2cc1C#N)OCO3`?
PREPL inhibitor: inactive; p97 inhibitor: inactive; Hck Nef HTS: inactive; Rin1-Abl PPI inh: inactive; LYPLA2 counter: inactive; LYPLA1 inh: inactive

What do the screens show for `CCCCCCCCCCn1c2c(c(=N)c3c1CCC3)CCC2`?
PREPL inhibitor: 44.4; p97 inhibitor: inactive; Hck Nef HTS: inactive; Rin1-Abl PPI inh: inactive; LYPLA2 counter: inactive; LYPLA1 inh: inactive; PREPL inh cf: 43.6

How did COc1ccccc1-n1c(N)c(C(=O)NCC2CCCO2)c2nc3ccccc3nc21 (stereo not given) do in these assays?
PREPL inhibitor: inactive; p97 inhibitor: inactive; Hck Nef HTS: inactive; Rin1-Abl PPI inh: inactive; LYPLA2 counter: inactive; LYPLA1 inh: inactive

Results for O=C(CN1C(=O)C2CC=CCC2C1=O)N1CCN(c2ccc([N+](=O)[O-])cc2)CC1 (stereo not given) ?
PREPL inhibitor: 48.4; p97 inhibitor: inactive; Hck Nef HTS: inactive; Rin1-Abl PPI inh: inactive; LYPLA2 counter: inactive; LYPLA1 inh: inactive; PREPL inh cf: inactive

How did CC(C)[C@H](NC(=O)c1ccc([N+](=O)[O-])cc1Cl)C(=O)N1CCN(C/C=C/c2ccccc2)CC1 do in these assays?
PREPL inhibitor: 46.9; Rin1-Abl PPI inh: inactive; PREPL inh cf: inactive

How did COc1ccc(C(=O)CSc2nnc(-c3ccco3)n2C)cc1 do in these assays?
PREPL inhibitor: inactive; p97 inhibitor: inactive; Hck Nef HTS: inactive; Rin1-Abl PPI inh: inactive; LYPLA2 counter: inactive; LYPLA1 inh: inactive

How did Cc1ccc(C(=O)Nc2ccc(Br)cc2)cc1S(=O)(=O)Nc1ccccn1 do in these assays?
PREPL inhibitor: 43; p97 inhibitor: inactive; Hck Nef HTS: inactive; Rin1-Abl PPI inh: inactive; LYPLA2 counter: inactive; LYPLA1 inh: inactive; PREPL inh cf: inactive

Results for CC(NCc1cccc(OCc2ccccc2)c1)C(O)c1ccccc1 (stereo not given) ?
PREPL inhibitor: inactive; p97 inhibitor: inactive; Hck Nef HTS: inactive; Rin1-Abl PPI inh: inactive; LYPLA2 counter: inactive; LYPLA1 inh: inactive

How did CC(OC(=O)C1CC1)C(=O)Nc1cccc(S(=O)(=O)N2CCOCC2)c1 (stereo not given) do in these assays?
PREPL inhibitor: inactive; Rin1-Abl PPI inh: inactive

What do the screens show for `COc1ccc(Br)cc1/C=N/n1nnnc1N`?
PREPL inhibitor: inactive; Rin1-Abl PPI inh: inactive; LYPLA2 counter: inactive; LYPLA1 inh: inactive

How did O=C(CSc1ccccc1F)Nc1ccc(N2CCOCC2)cc1 do in these assays?
PREPL inhibitor: 54.7; Rin1-Abl PPI inh: inactive; LYPLA2 counter: inactive; LYPLA1 inh: inactive; PREPL inh cf: 51.9

Results for O=C(COC(=O)/C=C/c1ccc(Cl)cc1)Nc1cccc(S(=O)(=O)NC2=NCCCCC2)c1 ?
PREPL inhibitor: 44; Rin1-Abl PPI inh: inactive; PREPL inh cf: inactive

What do the screens show for `C[C@H]1CN([C@@H](C)CO)C(=O)c2cccc(NS(=O)(=O)c3ccc(Cl)cc3)c2O[C@@H]1CN(C)CC1CCCCC1`?
PREPL inhibitor: 60.6; Rin1-Abl PPI inh: inactive; PREPL inh cf: 50.1

How did COc1ccc(Sc2ccccc2CN(C)C)cc1OC do in these assays?
PREPL inhibitor: inactive; p97 inhibitor: inactive; Hck Nef HTS: inactive; Rin1-Abl PPI inh: inactive; LYPLA2 counter: inactive; LYPLA1 inh: inactive

What do the screens show for `COc1ccc(Nc2nnc(SC(C(=O)Nc3ccc(OC)c(Cl)c3)c3ccccc3)s2)cc1` (stereo not given)?
PREPL inhibitor: 46.6; p97 inhibitor: inactive; Hck Nef HTS: inactive; Rin1-Abl PPI inh: inactive; LYPLA2 counter: inactive; LYPLA1 inh: inactive; PREPL inh cf: inactive

What do the screens show for `Cc1ccc(NC(=O)CC2(CC(=O)O)CCCC2)cc1`?
PREPL inhibitor: inactive; Rin1-Abl PPI inh: inactive; LYPLA2 counter: inactive; LYPLA1 inh: inactive

How did CCOc1ccccc1O[C@H](c1ccccc1)[C@H]1CNCCO1 do in these assays?
PREPL inhibitor: 44; Rin1-Abl PPI inh: inactive; LYPLA2 counter: inactive; LYPLA1 inh: inactive; PREPL inh cf: inactive

How did Cc1ccc2[nH]c(=O)c(C(c3nnnn3C(C)(C)C)N(Cc3ccco3)CC3CCCO3)cc2c1 (stereo not given) do in these assays?
PREPL inhibitor: inactive; p97 inhibitor: inactive; Hck Nef HTS: inactive; Rin1-Abl PPI inh: inactive; LYPLA2 counter: inactive; LYPLA1 inh: inactive

How did COc1ccc(C(C(=O)NC(C)(C)C)N(C(=O)CCC(=O)Nc2cc(C)on2)c2cc(C)cc(C)c2)cc1 (stereo not given) do in these assays?
PREPL inhibitor: inactive; Rin1-Abl PPI inh: inactive; LYPLA2 counter: inactive; LYPLA1 inh: inactive

What do the screens show for `CCOC(=O)CNC(=O)C1c2ccccc2Oc2ccccc21`?
PREPL inhibitor: inactive; Rin1-Abl PPI inh: inactive; LYPLA2 counter: inactive; LYPLA1 inh: inactive

Results for COc1cccc(C2CC(c3ccccc3)Nc3nc(N)nn32)c1 (stereo not given) ?
PREPL inhibitor: inactive; p97 inhibitor: inactive; Hck Nef HTS: inactive; Rin1-Abl PPI inh: inactive; LYPLA2 counter: inactive; LYPLA1 inh: inactive

How did COc1ccc(N=Nc2ccc(O)c3ncccc23)cc1 do in these assays?
PREPL inhibitor: inactive; p97 inhibitor: inactive; Hck Nef HTS: inactive; Rin1-Abl PPI inh: inactive; LYPLA2 counter: inactive; LYPLA1 inh: inactive

What do the screens show for `COc1ccccc1N1CCN(C(=O)CNS(=O)(=O)c2ccc(Br)s2)CC1`?
PREPL inhibitor: inactive; Rin1-Abl PPI inh: inactive; LYPLA2 counter: inactive; LYPLA1 inh: inactive

How did O=C(Nc1ccc(Cl)c(Cl)c1)C1C2C=CC3(O2)C1C(=O)N(CCN1CCCCC1)C3C(=O)NC1CCCCC1 (stereo not given) do in these assays?
PREPL inhibitor: 50; Rin1-Abl PPI inh: inactive; LYPLA2 counter: inactive; LYPLA1 inh: inactive; PREPL inh cf: 52

How did COc1ccc(C2CC(c3cccc(OC)c3)n3nc(N)nc3N2)cc1 (stereo not given) do in these assays?
PREPL inhibitor: 45.7; p97 inhibitor: inactive; Hck Nef HTS: inactive; Rin1-Abl PPI inh: inactive; LYPLA2 counter: inactive; LYPLA1 inh: inactive; PREPL inh cf: 52.3

Results for N#Cc1cc(C#N)c(SCC(=O)N2CC(=O)Nc3ccccc32)nc1N ?
PREPL inhibitor: 46; Rin1-Abl PPI inh: inactive; LYPLA2 counter: inactive; LYPLA1 inh: inactive; PREPL inh cf: inactive

How did O=C(COC(=O)c1ccc(C(F)(F)F)cc1)Nc1cccc(S(=O)(=O)NC2=NCCCCC2)c1 do in these assays?
PREPL inhibitor: 46; Rin1-Abl PPI inh: inactive; PREPL inh cf: inactive
